Screening results (PubChem)
CYP2C19 inh = blockers of cytochrome P450 2C19 activity – biochemical, luminescence, ADME assay, primary screen. AID 778, 2007. 96,000 tested, 21% active. inhibition, % at 5 µM. CYP2C19 Supersomes, luciferin-H EGE luminescence, 30 min. P33261;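 active = CYP2C19 inhibition above a set limit at 5 µM in the primary screen, cut at about 50% in these data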;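 also: plate controls were negative control wells for no effect and 2.5 mM tranylcypromine positive control for full effect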
Target sequence (P33261 whole entry, looked up): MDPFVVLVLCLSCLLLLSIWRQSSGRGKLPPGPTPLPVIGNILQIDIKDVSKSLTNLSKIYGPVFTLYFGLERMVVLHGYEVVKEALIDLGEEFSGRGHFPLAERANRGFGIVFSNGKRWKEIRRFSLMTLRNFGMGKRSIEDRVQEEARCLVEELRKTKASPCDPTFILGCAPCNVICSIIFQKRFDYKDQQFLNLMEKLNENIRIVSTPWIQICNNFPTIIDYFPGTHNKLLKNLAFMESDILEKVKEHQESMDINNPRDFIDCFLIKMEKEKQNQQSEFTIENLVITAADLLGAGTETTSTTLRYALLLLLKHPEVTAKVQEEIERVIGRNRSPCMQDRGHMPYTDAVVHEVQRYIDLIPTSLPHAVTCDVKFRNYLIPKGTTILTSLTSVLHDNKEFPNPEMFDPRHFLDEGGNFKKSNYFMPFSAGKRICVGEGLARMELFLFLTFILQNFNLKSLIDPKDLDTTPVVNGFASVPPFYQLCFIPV
PostGolgi yeast = phenotypic screen on post-Golgi transport, primary screen | post-Golgi transport phenotypic cell assay | 98,000 tested, 0.9% active | inhibition, % at 10 µM | AID 739, 2007;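 also: yeast cells grown in 1536-well plates; yeast grown about 18 h at 30C before absorbance read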
CYP2C9 act = human CYP2C9 activators, primary screen, biochemical, luminescence; AID 1024, 2008; recombinant CYP2C9, luciferin-H conversion; hits give high values; factor 1 = untreated enzyme, 0 = blocked; 96,000 tested, 1.4% active; activation factor at 5 µM;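 active = activation factor of 2 or more for CYP2C9 at a 5 µM dose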;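 also: 0 = sulfaphenazole-blocked wells and 1 = vehicle-only wells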
CYP2C19 act = human CYP2C19 activators, primary screen, biochemical, luminescence; AID 1025, 2008; activation factor at 5 µM; Cytochrome P450 2C19 (Homo sapiens), P33261; recombinant CYP2C19, luciferin-H EGE luminescence; hits give high values; 0 = fully inhibited enzyme, 1 = untreated enzyme; 96,000 tested, under 10 active;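 active = activation factor of at least 2 at 5 µM in the primary screen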;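 also: 0 = wells with 2.5 mM tranylcypromine and 1 = vehicle-only wells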
PostGolgi ctrl = growth inhibition of yeast control strain, primary screen, counter-screen for post-Golgi transport modulator project | 98,000 tested, 5% active | inhibition, % at 10 µM | efflux-deficient yeast background strain, growth absorbance A615, 16 h | AID 738, 2007
CYP2C9 inh = blockers of cytochrome P450 2C9 activity – biochemical, luminescence, ADME assay, primary screen | 96,000 tested, 20% active | AID 777, 2007 | CYP2C9 Supersomes, luciferin-H conversion | inhibition, % at 5 µM;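 active = blocking of liver enzyme CYP2C9 beyond about 50% at 5 µM, limit read from the data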
* = called active by the depositor; . = no result shown. Hits are enriched below; roughly 32% of the tested compounds scored in any of these assays. Rule as the data show it, unless noted: active = inhibition above about 30%; inactive = the rest.

SMILES	CYP2C19 inh	PostGolgi yeast	CYP2C9 act	CYP2C19 act	PostGolgi ctrl	CYP2C9 inh
Cc1cc(C)nc(SCC(=O)N2CCCCC2)n1	-5	2	1.2	1	3	-18
O=C(CCN1C(=O)c2ccccc2C1=O)Nc1cc(F)ccc1F	-1	-5	0.7	1	2	30
COC(=O)Oc1nsnc1N1CCOCC1	4	1	0.6	1	0	45
CCCc1cc(=O)[nH]c(SCCOC(=O)c2ccccc2)n1	54*	-7	0.3	0.5	18	71*
COc1ccccc1CNC(=O)CC(NS(=O)(=O)c1ccc(C)cc1)c1ccco1 (centres undefined)	44	-1	1.6	0.6	8	-58
COc1cc(C(c2nnnn2C2CCCC2)N2CCN(C)CC2)cc(OC)c1OC (centres undefined)	-2	-1	0.9	1	29	6
CCN(CC(=O)Nc1c(C(=O)OC)[nH]c2ccc(Cl)cc12)c1ccc2c(c1)OCO2	88*	19	0	0.1	57*	97*
CCC(CC)C(=O)Nc1c2c(nn1-c1ccc(OC)cc1)CS(=O)C2 (centres undefined)	23	-5	0.7	0.8	10	27
CCOC(=O)N1CCN(CC(O)COCCC23CC4CC(CC(C4)C2)C3)CC1 (centres undefined)	22	4	1	0.8	31*	4
N#CCC(CNc1ncc(C(F)(F)F)cc1Cl)OC(=O)c1ccc(Cl)cc1Cl (centres undefined)	30	10	0.5	0.7	25	50*
CCC(C)Sc1nc2c(c(=O)[nH]c(=O)n2C)n1Cc1ccc(Cl)cc1 (centres undefined)	-1	6	0.7	1	46*	26
O=C(OCC#CCSc1nnc(-c2cccc3ccccc23)o1)c1ccco1	2	-10	2.1*	1	6	-107
CCN(Cc1ccccc1)Cc1cc(OC)cc(OC)c1	95*	12	0.7	0.1	-19	35
CC(C)c1ccccc1N=C1SCCN1C1CCS(=O)(=O)C1 (centres undefined)	58*	-2	0.7	0.4	7	31
Cc1cccc(NC(=O)c2cccc(N3C(=O)C4C5CCC(C5)C4C3=O)c2)c1C (centres undefined)	-12	9	1	1.1	2	0
COc1ccc(N(CC(=O)Nc2ccc(OC)c(Cl)c2)S(=O)(=O)c2c(C)noc2C)cc1	3	2	1	1	7	0
O=C(CSc1nnc(Cc2ccccc2)o1)NCCN1C(=O)CSC1=O	5	4	1	1	-6	-4
CCOC(=O)c1cncc(NC(=O)c2ccccc2)c1	21	4	1	0.8	-1	2
O=C(CSc1nnc(CNc2ccccc2)o1)c1ccc2c(c1)OCCO2	25	-6	1	0.7	11	1
O=C(NCc1ccc2c(c1)OCO2)C1CCCN(S(=O)(=O)c2cccnc2)C1 (centres undefined)	-2	0	0.5	1	22	50
Cn1c(=O)c2c(nc(CN3CCOCC3)n2CCCO)n(C)c1=O	-6	8	1	1.1	23	4
CNc1ccccc1-n1ccc(-c2ccccc2)n1	72*	-9	0.7	0.3	0	29
COc1ccccc1N1CCN(CCOc2c(OC)cccc2OC)CC1	15	3	2.2*	0.9	3	-118
Fc1ccc(C(c2nnnn2C2CCCC2)N2CCN(Cc3ccncc3)CC2)cc1 (centres undefined)	91*	1	0.2	0.1	4	81*
COc1cc(CN2CCN(c3ccc(C)cc3)CC2)cc([N+](=O)[O-])c1O	1	92*	0.9	1	9	9
SMILES	CYP2C19 inh	PostGolgi yeast	CYP2C9 act	CYP2C19 act	PostGolgi ctrl	CYP2C9 inh
Cc1cc2ncn(CC(O)COc3cccc(C(=O)O)c3)c2cc1C (centres undefined)	-13	35*	1.2	1.1	-7	-16
CC(C)(C)NS(=O)(=O)c1ccc(OCC(=O)NCCC2=CCCCC2)cc1	85*	-2	0.2	0.1	-8	84*
COc1ccc(C2C(C#N)=C(C)NC3=C2C(=O)CC(C)(C)C3)cc1 (centres undefined)	36	-8	0.3	0.6	2	66*
O=C(COC(=O)c1ccco1)Nc1ccccc1	58*	-3	0.8	0.4	-1	18
O=C(CSc1nnc(Cc2cc(=O)[nH]c(=O)[nH]2)n1-c1ccc(F)cc1)NC1CCCC1	-17	6	1.1	1.2	0	-7
O=C(Nc1ccc(Cl)c(Cl)c1)OCc1cccnc1	64*	-8	0.5	0.4	5	47
CCCN(CC1CC1)C(=O)CSc1nnc(-c2cc(-c3cccs3)nc3ccccc23)o1	0	-13	0.4	1	1	55*
CS(=O)(=O)N1CCc2cc(C(=O)N3CCCCC3)ccc21	.	7	.	.	1	.
O=C(Nc1cccc(N2CCCC2)c1)c1cccs1	-2	2	0.9	1	4	12
O=C(c1ccco1)N(Cc1cc2ccccc2[nH]c1=O)CC1CCCO1 (centres undefined)	8	5	1	0.9	5	-4
O=c1/c(=C\c2cccnc2)sc2nc3ccccc3n12	37	12	0.8	0.6	6	19
Cc1ccccc1Cn1ccc(NC(=O)CCSc2nc(-c3ccco3)cc(C(F)(F)F)n2)n1	79*	10	0.1	0.2	54*	85*
c1ccc(C[n+]2csc3ccccc32)cc1	41	25	0.4	0.6	1	55*
CC1Cc2ccccc2N1S(=O)(=O)c1cccc2nsnc12 (centres undefined)	79*	-2	0	0.2	-12	99*
Cc1n[nH]c(=O)nc1NCC1CCCO1 (centres undefined)	-8	3	1.1	1.1	11	-7
CCOC(=O)C1=C(N)OC2=C(C(=O)CCC2)C1c1ccccc1OCC (centres undefined)	80*	-6	0.5	0.2	25	49
CN(C)c1ccc(C(C(=O)NC(C)(C)C)N(C(=O)c2csnn2)C2CC2)cc1 (centres undefined)	37	6	0.9	0.6	2	5
COc1ccc(OCCSc2nnc(-c3ccc(OC)cc3)n2N)cc1	38	20	0.7	0.6	5	32
COc1ccc2cc(C#N)c(N3CCN(Cc4nnnn4CCC(C)C)CC3)nc2c1	59*	-3	0.4	0.4	34*	57*
Cc1cc(C)nc(N2CCN(CC(=O)NCc3ccccc3)CC2)n1	-9	-2	1	1.1	13	-4
